The nature of assay [1]: qHTS assay to test for compound auto fluorescence at 535 nm (green) in HEK293 cells (AID 720680). For orientation: In qHTS, concentration-response curves come from the screen itself.
Assay [2] in a line: qHTS assay to test for compound auto fluorescence at 460 nm (blue) in HEK293 cell free culture (AID 720681). The method, boiled down:
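Test compounds were pinned into cell-free culture medium (DMEM with 10% FBS) and fluorescence was read directly at Ex/Em 405/460 nm. Signals were expressed as fluorescence equivalents of triamterene, with DMSO vehicle as control.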

A short description of assay [3]: qHTS assay to test for compound auto fluorescence at 535 nm (green) in HEK293 cell free culture (AID 720682). An outline of the steps:
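No cells present: wells hold DMEM supplemented with 10% FBS, into which compound or vehicle is pinned. Green emission is then recorded (485 nm excitation, 535 nm emission) and scaled to fluorescein.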

A short description of assay [4]: qHTS assay to test for compound auto fluorescence at 590 nm (red) in HEK293 cell free culture (AID 720683). An outline of the steps: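 Tox21 10K library compounds were pinned into cell-free DMEM with 10% FBS and fluorescence was read at excitation 540 nm. Activity is expressed as Rose Bengal sodium equivalency.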
Assay [5] can be described thus: qHTS assay to test for compound auto fluorescence at 590 nm (red) in HepG2 cell free culture (AID 720684). The method, boiled down: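 Readout: intrinsic compound fluorescence at 590 nm emission after 540 nm excitation, scaled to Rose Bengal sodium. Matrix was cell-free MEM with 10% FBS; DMSO vehicle wells served as control.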
A short description of assay [6]: qHTS assay to test for compound auto fluorescence at 535 nm (green) in HepG2 cell free culture (AID 720686).
Assay [7] in a line: qHTS assay to test for compound auto fluorescence at 460 nm (blue) in HepG2 cells (AID 720687). The method, boiled down: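 Cells (2,000/well in MEM with 10% FBS) attached overnight at 37 C, then were exposed to compound or DMSO for 1 hr at 37 C, 5% CO2. Fluorescence read at Ex/Em 405/460 nm, expressed as triamterene-equivalent signal.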
Assay [8] concerns the target Glucocorticoid receptor (Homo sapiens) (UniProt P04150). The assay can be described thus: qHTS assay to identify small molecule agonists of the glucocorticoid receptor (GR) signaling pathway (AID 720691; active means well fitted activation curve with a large enough effect in the signal ratio in the repeat runs, not every such curve was filed as active; the % refers to the signal ratio). Particulars: GR-bla HeLa, beta-lactamase reporter ratio, 18 h; activation: at 62.4 µM (top of the series) unless noted. An outline of the steps: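 Steps: seed GR-bla HeLa cells, incubate 4 h at 37 C/5% CO2; pin-transfer DMSO-dissolved compounds; incubate 18 h at 37 C; add LiveBLAzer B/G FRET substrate; after 2 h at room temperature, measure fluorescence.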

For assay [9] the target is unchanged. The assay can be described thus: qHTS assay to identify small molecule antagonists of the glucocorticoid receptor (GR) signaling pathway (AID 720692; active means well fitted inhibition curve with a large enough effect in the signal ratio in the repeat runs, not every such curve was filed as active; the % refers to the signal ratio). The method, boiled down:
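Antagonism was scored as loss of dexamethasone-driven (5 nM final) reporter signal in HeLa cells bearing a glucocorticoid response element–beta-lactamase construct, after 18 h compound exposure at 37 C and 2 h FRET substrate loading.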

Assay [10] is described as follows: qHTS assay for identifying genotoxic compounds that show differential cytotoxicity against isogenic chicken DT40 cell lines with known DNA damage response pathways - wild type cell line (AID 743012). Further: nearly all actives have a fitted effect of over 60% in size. Further: potency means the concentration at half of the fitted maximal effect. An outline of the steps: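 Cytotoxicity in repair-proficient parental chicken DT40 cells serves as the comparator for Rad54/Ku70- and Rev3-deficient lines. Cells were exposed to compounds for 40 h at 37 C/5% CO2, and ATP-based luminescence (CellTiter-Glo) measured viability.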

The nature of assay [11]: qHTS assay to identify small molecule antagonists of the androgen receptor (AR) signaling pathway - cell viability counter screen (AID 743033; further: nearly all actives have a fitted effect of over 45% in size; further: potency means the concentration at half of the fitted maximal effect).
Assay [12] has as its target Androgen receptor (Homo sapiens) (UniProt P10275). As to the kind of experiment: qHTS assay to identify small molecule antagonists of the androgen receptor (AR) signaling pathway (AID 743035; active means well fitted inhibition curve with a large enough effect in the signal ratio in the repeat runs, not every such curve was filed as active; the % refers to the signal ratio). The method, boiled down: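 Steps: seed AR-UAS-bla GripTite HEK293 cells, incubate 4 h at 37C; pin in test compound, then add agonist R1881; incubate 16 h at 37C; add LiveBLAzer B/G FRET substrate, 2 h at room temperature; read fluorescence.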

Assay [13] shares this target. As to the kind of experiment: qHTS assay to identify small molecule agonists of the androgen receptor (AR) signaling pathway (AID 743036; active means well fitted activation curve with a large enough effect in the signal ratio in the repeat runs, with a control signal flat, not every such curve was filed as active; the % refers to the signal ratio). The method, boiled down: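 Quantitative HTS of the Tox21 10K library in HEK293 cells bearing a stably integrated UAS-controlled beta-lactamase reporter. Compound exposure lasted 16 h at 37C. Reporter activity was detected by FRET substrate fluorescence after 2 h at room temperature.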

The target is the same in assay [14]. The assay can be described thus: qHTS assay to identify small molecule agonists of the androgen receptor (AR) signaling pathway using the MDA cell line (AID 743040; further: nearly all actives have a fitted effect of over 20% in size). An outline of the steps:
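Agonist activity is measured as luciferase luminescence in human MDA-kb2 cells whose MMTV reporter responds to both AR and GR. Compounds in DMSO incubate 16 h at 37C, 0% CO2, and ONE-Glo is read after 30 min.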

The nature of assay [15]: qHTS assay to identify small molecule antagonists of the androgen receptor (AR) signaling pathway using the MDA cell line - cell viability counter screen (AID 743041; further: nearly all actives have a fitted effect of over 45% in size). The method, boiled down: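 qHTS viability read-out; MDA-kb2 AR-luc; R1881-stimulated; 16 h exposure at 37C, 0% CO2; CellTiter-Fluor, 30 min; fluorescence intensity.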
Assay [16] concerns the target Androgen receptor (Homo sapiens) (UniProt P10275). The assay can be described thus: qHTS assay to identify small molecule antagonists of the androgen receptor (AR) signaling pathway using the MDA cell line (AID 743042; further: nearly all actives have a fitted effect of over 55% in size). The method, boiled down: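 MDA-kb2 cells (human breast carcinoma, stably carrying an MMTV-luciferase reporter responsive to AR and GR) were plated at 3,000 cells/well and preincubated 5 hr at 37C, then given compound plus R1881 agonist for 16 h. ONE-Glo luminescence was read.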

A short description of assay [17]: qHTS assay to identify small molecule antagonists of the glucocorticoid receptor (GR) signaling pathway - cell viability counter screen (AID 720693). Further: nearly all actives have a fitted effect of over 55% in size.
Assay [18] in a line: qHTS assay to test for compound auto fluorescence at 460 nm (blue) in HepG2 cell free culture (AID 720685). An outline of the steps:
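Cell-free plates of MEM plus 10% FBS received 23 nL compound or DMSO vehicle; blue-channel (405/460 nm) intensity scored against triamterene as reference fluorophore.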

Assay [19] can be described thus: qHTS assay for identifying genotoxic compounds that show differential cytotoxicity against isogenic chicken DT40 cell lines with known DNA damage response pathways - Rev3 mutant cell line (AID 743014). Further: nearly all actives have a fitted effect of over 55% in size. Further: potency means the concentration at half of the fitted maximal effect.
The nature of assay [20]: qHTS assay for identifying genotoxic compounds that show differential cytotoxicity against isogenic chicken DT40 cell lines with known DNA damage response pathways - Rad54/Ku70 mutant cell line (AID 743015). Further: nearly all actives have a fitted effect of over 60% in size.

“And” between values parts separate entries of the source, which are not always exact repeats. Equal entries are not always repeated. Records with an inconclusive call do not appear. Some compounds were tested as several samples or in several runs, with calls that do not always agree. The source made the active and inactive calls. Unless noted, the call rests on the fitted dose curve; in most records, active means well fitted curve in the direction sought with a large enough effect in the repeat runs; inconclusive means weak or mixed curves; inactive means no such curve, though single readings can be large; an effect the other way counts as inactive or inconclusive.

Chain of Glucocorticoid receptor (Homo sapiens) (P04150 whole entry, looked up): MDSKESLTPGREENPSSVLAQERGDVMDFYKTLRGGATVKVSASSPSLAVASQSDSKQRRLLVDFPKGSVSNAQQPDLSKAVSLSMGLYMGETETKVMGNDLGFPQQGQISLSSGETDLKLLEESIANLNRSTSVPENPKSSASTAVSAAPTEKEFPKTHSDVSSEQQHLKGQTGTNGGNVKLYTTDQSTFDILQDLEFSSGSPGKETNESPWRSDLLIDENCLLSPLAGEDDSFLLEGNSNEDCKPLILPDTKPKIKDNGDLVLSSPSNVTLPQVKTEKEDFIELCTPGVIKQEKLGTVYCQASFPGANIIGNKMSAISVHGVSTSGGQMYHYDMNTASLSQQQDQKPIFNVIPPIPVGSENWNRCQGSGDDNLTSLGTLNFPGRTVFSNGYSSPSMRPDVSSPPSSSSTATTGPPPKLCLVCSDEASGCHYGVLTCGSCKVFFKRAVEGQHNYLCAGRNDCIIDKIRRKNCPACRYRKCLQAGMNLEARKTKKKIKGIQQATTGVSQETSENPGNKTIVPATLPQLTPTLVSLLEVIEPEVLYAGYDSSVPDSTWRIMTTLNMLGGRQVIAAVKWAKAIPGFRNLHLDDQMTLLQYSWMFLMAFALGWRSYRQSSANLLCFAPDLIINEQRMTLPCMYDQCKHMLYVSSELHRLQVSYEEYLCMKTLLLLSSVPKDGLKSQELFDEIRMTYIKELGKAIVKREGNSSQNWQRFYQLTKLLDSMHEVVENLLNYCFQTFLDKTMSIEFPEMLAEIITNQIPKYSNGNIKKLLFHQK
Chain of Androgen receptor (Homo sapiens) (P10275 whole entry, looked up): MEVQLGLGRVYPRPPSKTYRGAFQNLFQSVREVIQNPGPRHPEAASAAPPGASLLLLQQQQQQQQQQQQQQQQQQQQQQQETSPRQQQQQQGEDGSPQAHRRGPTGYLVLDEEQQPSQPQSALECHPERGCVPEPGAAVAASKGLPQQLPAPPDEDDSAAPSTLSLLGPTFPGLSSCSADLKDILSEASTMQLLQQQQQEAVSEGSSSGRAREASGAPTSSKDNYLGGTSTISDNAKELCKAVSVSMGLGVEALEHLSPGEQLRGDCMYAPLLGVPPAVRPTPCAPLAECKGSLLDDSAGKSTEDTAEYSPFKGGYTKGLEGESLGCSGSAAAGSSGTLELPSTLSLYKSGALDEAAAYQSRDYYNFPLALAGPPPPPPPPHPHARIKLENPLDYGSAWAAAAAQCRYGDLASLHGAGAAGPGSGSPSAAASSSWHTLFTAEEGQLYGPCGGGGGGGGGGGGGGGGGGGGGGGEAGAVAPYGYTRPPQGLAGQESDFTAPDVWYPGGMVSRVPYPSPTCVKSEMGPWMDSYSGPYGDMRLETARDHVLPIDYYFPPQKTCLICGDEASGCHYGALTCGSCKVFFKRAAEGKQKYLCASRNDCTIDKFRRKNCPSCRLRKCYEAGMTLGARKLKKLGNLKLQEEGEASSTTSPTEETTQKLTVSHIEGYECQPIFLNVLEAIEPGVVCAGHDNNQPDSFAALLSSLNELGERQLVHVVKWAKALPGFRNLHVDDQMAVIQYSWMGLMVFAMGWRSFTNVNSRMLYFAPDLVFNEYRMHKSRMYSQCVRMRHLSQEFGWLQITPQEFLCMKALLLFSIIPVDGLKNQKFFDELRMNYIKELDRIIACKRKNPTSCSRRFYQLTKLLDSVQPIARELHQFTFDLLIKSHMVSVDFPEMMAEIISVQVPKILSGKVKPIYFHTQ

In the case of `NCCNCCNCCNCCN`, the call in assay [1], in assay [3], in assay [4], in assay [5], in assay [6] and in assay [7] was inactive. Further, the result in assay [12], in assay [13], in assay [14] and in assay [16] was inactive. Further, the Potency result in [2], in assay [8], in [9], in assay [10], in assay [11] and in assay [15] was “inactive” in each case.
Consider `CCCCCCCCCC(=O)O`, for which the result in [1], in assay [3], in assay [4], in assay [5], in assay [6] and in assay [7] was inactive. Besides, the outcome in [12], in [13], in assay [14] and in assay [16] was inactive. Also, the Potency entry in assay [2], in assay [8], in assay [9], in assay [17], in assay [10] and in assay [15] was “inactive” in each case. Moreover, the Potency result in [11] is “inactive and 55 µM (active)”.
Take `OC[C@@H](O)[C@H](O)[C@H](O)[C@@H](O)CO`: the molecule was called inactive in assay [1], in assay [3], in assay [4], in [5], in assay [6] and in [7]. Further, the Potency result in [2], in assay [18], in assay [17], in assay [10], in assay [19] and in assay [11] was “inactive” in each case. Further, the Potency entry in [15] was “inactive”.
`O=C(c1cc(O)c(O)c(O)c1)c1ccc(O)c(O)c1O`: the call in [1], in assay [3], in assay [4], in assay [5], in assay [6] and in [7] was inactive. In addition, the Potency result in [2], in assay [8], in assay [17], in [11] and in assay [15] was “inactive” each time. Besides, the Potency in assay [10] is 48.4 µM (active) and 13.7 µM (active); in assay [19], 30.5 µM (active) and 13.7 µM (active).
For `CC1(C)CC(N=C=O)CC(C)(CN=C=O)C1` (configuration not stated), the outcome in [1], in assay [3], in assay [4], in assay [5], in assay [6] and in assay [7] was inactive. The Potency result in [2], in assay [18], in assay [10], in assay [19], in assay [11] and in assay [15] was “inactive” each time.
As to `CCCCOCCO`, the outcome in [1], in assay [3], in assay [4], in assay [5], in [6] and in assay [7] was inactive. Besides, the Potency entry in assay [2], in assay [8], in [9], in assay [17], in assay [10] and in assay [19] was “inactive” throughout. In addition, the Potency result in assay [11] and in assay [15] was “inactive” throughout.
Take `CCCCC(CC)COC(C)=O` (configuration not stated): the molecule was called inactive in assay [1], in [3], in [4], in assay [5], in assay [6] and in assay [7]. In addition, the Potency result in assay [2], in [8], in assay [9], in assay [17], in assay [10] and in assay [19] was “inactive” in each case. The Potency result in [20], in assay [11] and in assay [15] was “inactive” throughout.
For `CC1Cc2ccccc2N1NC(=O)c1ccc(Cl)c(S(N)(=O)=O)c1` (configuration not stated), the molecule was called inactive in assay [1], in assay [3], in assay [4], in assay [5], in assay [6] and in assay [7]. In addition, the Potency entry in assay [2], in assay [18], in assay [10], in assay [19], in assay [20] and in assay [11] was “inactive” each time. Also, the Potency result in assay [15] is “inactive”.
Take `NS(=O)(=O)c1cc2c(cc1Cl)NC=NS2(=O)=O`: the result in assay [1], in [3], in assay [4], in assay [5], in assay [6] and in [7] was inactive. Moreover, the Potency entry in assay [2], in assay [18], in assay [17], in assay [10], in assay [19] and in [20] was “inactive” each time. Moreover, the Potency entry in [11] and in assay [15] was “inactive” throughout.

Values taken from PubChem BioAssay (Tox21).
